Screens (PubChem)
Most compounds without a hit are left out; they make up all but 10% or so of the library.
KinaseGlo FLuc = Counterscreen for Luciferase (Kinase-Glo TM) Inhibition. 200,000 compounds, 0.28% hits. Luciferin 4-monooxygenase (Photuris pensylvanica), Q27757. Kinase-Glo luciferase, ATP luminescence, 8 min. Potency, µM (doses to about 38.3 µM), for the others: at the top dose activity change, negative = inhibition, most hits filed as inhibitors; active means well fitted inhibition curve with a large enough effect; inconclusive means small, poorly fitted or top-dose-only effect; further: potency means the concentration at half of the fitted maximal effect; nearly all actives have a fitted effect of over 60% in size
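Inhibition of Kinase-Glo luciferase light generation was assessed at 10 uM ATP in pH 7.2 imidazole buffer, with luminescence measured after eight minutes at ambient temperature.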
IMPase cell inh = qHTS Assay for Identifying the Cell-Membrane Permeable IMPase Inhibitors; AID 901, 2007; 120,000 tested, under 10 active; Inositol monophosphatase 1 (Rattus norvegicus), P97697; inhibition (IP1 accumulation), % at 46.1 µM; CHO-M1 cells, IP1 accumulation, HTRF TR-FRET ratio; active means well fitted curve in the direction sought with a large enough effect in the signal ratio, not every such curve was filed as active; inconclusive means small, poorly fitted or top-dose-only effect, or a change in a side signal; inactive means no such curve, though single readings can be large or run the other way; the % refers to the signal ratio;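 further: cells stimulated with carbachol in lithium chloride buffer; plate controls were DMSO basal wells for no effect and reference inhibitor wells for full effect; higher means more IMPase inhibition seen as more IP1 and lower FRET ratio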
Target sequence (P97697 whole entry, looked up): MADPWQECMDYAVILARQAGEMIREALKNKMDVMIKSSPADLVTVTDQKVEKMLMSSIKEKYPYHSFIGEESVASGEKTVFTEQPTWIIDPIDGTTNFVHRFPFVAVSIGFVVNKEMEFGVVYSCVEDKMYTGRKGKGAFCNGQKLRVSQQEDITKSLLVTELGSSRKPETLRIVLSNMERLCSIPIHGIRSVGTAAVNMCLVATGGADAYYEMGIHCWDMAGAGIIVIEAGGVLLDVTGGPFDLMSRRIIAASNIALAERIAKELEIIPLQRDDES
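CHO-M1, 2000 cells/well, cultured 16–30 h; cpd up to 46 uM; carbachol (50 uM solution, stimulation buffer w/ 50 mM LiCl, pH 7.4), 30 min 37C; IP-One TR-FRET, 10 min RT; Ex 320/Em 665, 620; Hill-fit AC50.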
LMNA splice mod = qHTS Assay for Modulators of Lamin A Splicing. 200,000 compounds, 0.01% hits. HeLa LMNA splicing GFP/RFP minigene ratio, 48 h. Potency, µM (doses to about 46.1 µM), without a hit: at the highest dose ratio change, negative = inhibition, actives largely listed as inhibitors; active means well fitted inhibition curve with a large enough effect in the signal ratio, with a control signal flat, not every such curve was filed as active; inconclusive means small, poorly fitted or top-dose-only effect, or effect the other way, or a change in a side signal; the % refers to the signal ratio; further: potency means the concentration at half of the fitted maximal effect
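S3 HeLa cells stably expressing lamin A-EGFP splicing minigene plus DsRed2, 600 cells/well, 48 h compound exposure at 37C. Laser-scanning cytometry; analysed as GFP (500-530 nm)/RFP (575-640 nm) total intensity ratio; 0.5% DMSO vehicle.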
HPGD inh = qHTS Assay for Inhibitors of HPGD (15-Hydroxyprostaglandin Dehydrogenase); 150,000 compounds, 4.3% hits; Potency, µM, without a hit: at the highest dose activity change, negative = inhibition, usual class: inhibitors; purified HPGD, NADH fluorescence kinetic, PGE2 substrate; 15-hydroxyprostaglandin dehydrogenase [NAD(+)] (Homo sapiens), P15428; AID 894, 2007; further: potency means the concentration at half of the fitted maximal effect
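NADH formation kinetics: reaction with 30 uM PGE2 and 1 mM NAD+ (final), 20 nM enzyme, Tris-HCl pH 8 with Tween 20, after 15 min compound preincubation at room temperature. Fluorescence change, last versus first of five reads.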
ALDH1A1 inh = qHTS Assay for Inhibitors of Aldehyde Dehydrogenase 1 (ALDH1A1); Aldehyde dehydrogenase 1A1 (Homo sapiens), P00352; Purified ALDH1A1, NADH fluorescence, propionaldehyde substrate; Potency, µM (highest dose often 75.3 µM), inactives show at the highest dose activity, negative = inhibition, most hits filed as inhibitors; 220,000 compounds, 7.3% hits; AID 1030, 2008;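 further: potency means the concentration at half of the fitted maximal effect; plate controls were no enzyme wells and a reference inhibitor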
Target sequence (P00352 whole entry, looked up): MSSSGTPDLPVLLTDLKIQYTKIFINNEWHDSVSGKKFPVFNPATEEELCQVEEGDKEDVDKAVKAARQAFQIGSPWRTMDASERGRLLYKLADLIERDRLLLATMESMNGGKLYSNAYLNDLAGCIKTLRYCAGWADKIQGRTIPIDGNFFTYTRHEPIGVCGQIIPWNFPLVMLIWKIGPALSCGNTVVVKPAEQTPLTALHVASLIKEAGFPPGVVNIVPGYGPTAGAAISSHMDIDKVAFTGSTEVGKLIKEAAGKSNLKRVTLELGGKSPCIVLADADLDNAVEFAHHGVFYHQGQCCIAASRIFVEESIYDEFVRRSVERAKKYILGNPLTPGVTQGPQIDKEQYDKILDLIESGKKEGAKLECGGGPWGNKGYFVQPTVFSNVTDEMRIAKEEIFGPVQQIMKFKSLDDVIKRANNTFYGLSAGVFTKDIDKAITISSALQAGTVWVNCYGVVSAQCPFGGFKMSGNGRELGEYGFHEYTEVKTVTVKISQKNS
PNC assembly inh = High Content Assay for Compounds that inhibit the Assembly of the Perinucleolar Compartment; PC3M PTB-GFP, PNC prevalence imaging, 16 h; stronger effect = lower value; AID 2417, 2010; 140,000 compounds, 3.1% hits; activity change (PNC), negative = inhibition, % at 10 µM;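 active means readout at or below -70, meaning at least 70% loss of cells showing the perinucleolar compartment, a nuclear body marking cancer cells; inconclusive means readout between -30 and a set limit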;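 further: plate controls were DMSO wells for no effect and camptothecin positive control wells for full effect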
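PC3M cells stably expressing PTB-GFP, 750–1000 cells/well, treated 16 h at 37 °C with compound (23 nl of library stock), in duplicate. After paraformaldehyde fixation and Hoechst stain, imaged at 20x; PNC prevalence scored by image analysis.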
* = called active by the depositor; u = inconclusive; x = no result given; [ ] = another dose, or the depositor's remark. Unless noted, the call rests on the fitted dose curve; in most records, active means well fitted inhibition curve with a large enough effect (not every such curve was filed as active); inconclusive means small, poorly fitted or top-dose-only effect, or another doubt; inactive means no such curve, though single readings can be large or run the other way. Unless noted, on the % scale 0 is the no-effect control and ±100 the full control effect.

SMILES | KinaseGlo FLuc | IMPase cell inh | LMNA splice mod | HPGD inh | ALDH1A1 inh | PNC assembly inh
N#C/C(=C\c1ccc(N2CCOCC2)o1)C(=O)NCCc1ccccc1 | 4% | x | 8%[46 µM] | x | u | x
COc1ccccc1N1CCN(C(=O)c2c(C)oc3ncn(C)c(=O)c23)CC1 | x | x | -20%[46 µM] | x | x | x
O=C(NCc1cccs1)c1cc(-c2ccccc2)nc2ccccc12 | 0% | 4 | u | -13% | 0% | u
COC(=O)CC1C(C)(C)C(O)C2CC3=C4C=C(OC)OC(c5ccoc5)[C@]4(C)CCC3[C@@]1(C)C2=O (some centres undefined) | -5% | x | x | -6% | -5% | x
Cc1ccccc1-n1c(=O)/c(=C\c2ccco2)s/c1=C(/C#N)C(=O)Nc1ccccc1 | -1% | -7 | 5% | -14% | 20µM* | 30
O=C(O)CC(c1cccc2ccccc12)N1Cc2ccccc2C1=O (centres undefined) | 2% | x | x | x | 5% | x
C=CCOCC/C=C1/c2ccccc2C(OC)C1C (centres undefined) | x | x | x | x | 3%[13.5 µM] | x
N=C(N)SCC(=O)O | 2%[7.66 µM] | x | x | -12% | 7%[13.5 µM] | x
COCCn1c(=O)c(C)nc2cnc(Nc3ccccc3)nc21 | x | x | -6% | x | 11% | x
COC(=O)N/N=C\c1c(C)[nH]n(-c2ccccc2)c1=O | -4% | x | -6%[46 µM] | x | -14% | x
COc1ccc2c(c1)c(C(C)=O)c(C)n2-c1ccccc1 | -4% | 1 | 21% | -7% | 14% | u
COc1ccc(S(=O)(=O)Nc2cc(C)c(O)c(S(=O)(=O)c3ccccc3)c2)cc1 | 3% | -5 | 3% | -2% | u | -102*
C#CCOCCOCCOCCNc1nc(N2CCN(C(=O)[C@H]([C@@H](C)CC)n3cc([C@@H](N)CC(C)C)nn3)CC2)nc(N2CCN(C(=O)[C@H](CCCCN)n3cc([C@@H](N)C(C)CC)nn3)CC2)n1 (some centres undefined) | x | x | x | x | -2% | x
Cc1ccccc1OCCOc1ccccc1C=C(C#N)C#N | 1% | x | u | -13% | 3.5µM* | 55
O=C(COC(=O)c1cc([N+](=O)[O-])ccc1NCCO)NCc1cccs1 | 3% | x | 8%[46 µM] | x | u | x
CCOc1ccc2[nH]c(=O)c(CN(CCCN3CCOCC3)Cc3nnnn3Cc3ccc(OC)cc3)cc2c1 | -5% | x | x | x | u | x
O=C(Cn1c(=O)ccc2cc(S(=O)(=O)N3CCCC3)ccc21)NCc1ccc(F)cc1 | x | x | 6%[46 µM] | x | x | x
CN(c1ccccc1)S(=O)(=O)c1ccc(NC(=S)NC(=O)c2ccccc2)cc1 | -2% | 2 | u | -20% | 10µM* | 45
CCOc1ccc(NC(=O)/C=C/c2ccccc2)c([N+](=O)[O-])c1 | 1% | 4 | -9% | -2% | 1% | 3
C=CCn1c(C)cc(C(=O)COc2ccc(S(=O)(=O)N3CCCC3)cc2[N+](=O)[O-])c1C | -4% | x | -16% | -11% | 5µM* | 25
Nc1nc(Sc2ccc([N+](=O)[O-])c3nonc23)c2[nH]cnc2n1 | -15%[7.66 µM] | x | x | 1.3µM* | 2µM* | x
C=CCNC(=S)Nc1sc2c(c1C(=O)OCC)CC(C(C)C)OC2 (centres undefined) | -4% | 0 | -26% | -29% | 11µM* | 32
CCCCc1nnc(NC(=O)CSc2nc(=O)cc(N)n2-c2cccc(C)c2)s1 | -1% | 1 | 16% | -10% | -2% | -81*
CO[C@H]1COC(=O)C/C=C\[C@H](C)[C@@H](OC)COC(=O)[C@@H](C)NC(=O)C/C=C\[C@@H]1C | x | x | x | x | 2%[13.5 µM] | x
CC(C)CCOc1ccc(Cn2c(=O)sc3ccccc32)cc1 | x | -6 | x | x | x | x
SMILES | KinaseGlo FLuc | IMPase cell inh | LMNA splice mod | HPGD inh | ALDH1A1 inh | PNC assembly inh
C/C(=N\NC(=O)COc1ccc([N+](=O)[O-])cc1)C(C)(C)C | -3% | -7 | 3% | -7% | 20µM* | 46
Cc1ccc(-n2ncc3c2ncn2c(-c4ccncc4)nnc32)cc1 | -2% | 2 | 0% | -4% | 7% | -91*
COc1ccc(S(=O)(=O)NCC(c2cccnc2)N2CCN(C)CC2)cc1C (centres undefined) | 0% | -3 | -3% | -2% | u | 24
CC12C=C(/C=C/CCc3ccco3)C(C)(C1)C(CCc1ccco1)CC2=O (centres undefined) | x | x | x | x | 4µM* | x
COc1ccc(/C=C(/C#N)C(=O)Nc2ccccc2C)cc1C(=O)O | 0% | 0 | -8% | -16% | 5% | -16
O=C(CSc1ccc2ccccc2c1)NCCc1ccc(O)c(O)c1 | 1% | x | -26%[46 µM] | x | 25µM* | x
O=c1cc(CSc2nnnn2-c2ccccc2)nc(Nc2ccc(F)cc2)[nH]1 | 1% | -6 | u | -6% | 7.9µM* | u
CCOC(=O)c1c(S(=O)(=O)N2CCCC(C(=O)N3CCN(c4ccc(F)cc4)CC3)C2)c(C)n(C)c1C (centres undefined) | x | x | -7%[46 µM] | x | x | x
COc1ccc(-n2c(C)cc(C(=O)Cn3nnc4ccccc4c3=O)c2C)cc1 | 0% | 12 | u | -21% | -10% | u
c1ccc(-c2nc3cc4ccccc4cc3[nH]2)nc1 | 11µM* | -3 | u | -15% | 0% | 24
O=C(CSCC(=O)NC1CCCC1)Nc1ccccc1 | 2% | x | u | u | 6% | -20
CC(C)C(=O)c1cn(CC(=O)NCc2ccco2)c2ccccc12 | 6% | 0 | -7% | -15% | 0% | -100*
COc1ccc(C(=O)NCCSc2ccc(C)cc2)cc1 | -2% | x | 0% | -13% | 10µM* | -13
O=C(NCc1ccco1)c1ccc2c(=O)n(-c3ccccc3)c(=S)[nH]c2c1 | -2% | -27 | -1% | -3% | 0.22µM* | 46
CCCCOc1ccc(C(=O)N2CCCCCC2)cc1 | -1% | -7 | -15% | 0.79µM* | u | -22
O=C(Cc1cccs1)N1CCN(c2cccc(Cl)c2)CC1 | -2% | x | 19%[46 µM] | x | 6% | x
O=C(CN1CCC(c2nc3ccccc3s2)CC1)NCc1cccs1 | 0% | -3 | u | u | 6.3µM* | 23
Cn1ncc(C(N)=O)c1NC(=S)NC(=O)c1ccc(Br)o1 | 2% | x | 2%[46 µM] | x | 7.9µM* | x
NC(=O)N1CCC2(CC1)NC(=O)N(c1ccccc1)N2 | 0% | x | 27%[46 µM] | x | 3.5µM* | x
N#CC(c1ccc(O)cc1)N1CCOCC1 (centres undefined) | -4% | 1 | 0% | -6% | 7.9µM* | -103*
COc1ccc2c(c1)C(=O)[C@@H](OC(=O)NS(=O)(=O)c1ccc(C)cc1)[C@H](c1ccc(OC)c(Br)c1)O2 | -1% | x | x | -3% | 4% | x
O=C(NCc1cccnc1)c1cccnc1-c1nc2ccccc2s1 | 18% | -4 | -4% | -18% | 20µM* | 64
CC(=O)Nc1ccc(NC(=O)c2ccc(NS(=O)(=O)c3cc(C(C)(C)C)cc(C)c3C)cc2)cc1 | 1% | x | u | -22% | -4% | -89*
